Screens as filed in PubChem.
Only some compounds are listed: those with a hit (about 4.1% of all), similar ones and a draw of the others.
hcDAF-12 act – activators of H. contortus DAF-12 nuclear receptor | hit rate 1.4% among 370,000 | activation, % at 6.8 µM | AID 652067 | HEK293 hcDAF-12 lit1-tk-luc reporter, luminescence; 0% DMSO, 100% Δ7-dafachronic acid;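 active = activation above the mean of all tested compounds plus 3 SD, cut at about 5.5% in these data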;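 note: 100% = response to 3 µM Δ7-dafachronic acid high control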
DAX1 inh-1 – inhibitors of human orphan nuclear receptor DAX1 (NR0B1). inhibition, % at 6.75 µM. P51843. AID 504766. hit rate 0.99% among 340,000. HEK293 Gal4-DAX1 luciferase reporter, luminescence;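 active = inhibition above the mean over all tested compounds plus 3 SD, cut at about 4.2% in these data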;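 note: 0% = DAX1-transfected cells with DMSO and 100% = empty-vector control cells with DMSO; inhibition shows as a rise in luminescence from relieved DAX1 repression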
hgDAF12 agonist – activates the H. glycines DAF-12 receptor ligand-binding domain; HEK293 GAL4-hgDAF12 UAS-luciferase reporter, agonist luminescence; normalized to butyrate control; activation, % at 6.8 µM; hit rate 1.8% among 370,000; AID 687014;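 active = activation above a cutoff set at the mean of all screened compounds plus 3 SD, cut at about 10% in these data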;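 note: 0% = DMSO wells and 100% = sodium butyrate wells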
DAX1 inh-2 – blocks DAX1 repression of SF-1 activated StAR promoter. HEK293T StAR-luciferase reporter, SF-1/DAX-1 repression relief. inhibition, % at 6.8 µM. hit rate 1.1% among 370,000. AID 652010;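 active = inhibition above the mean over all tested compounds plus 3 SD, cut at about 3.6% in these data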;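 note: 0% = DAX-1 cells with DMSO and 100% = cells lacking DAX-1 with DMSO; higher inhibition means more luminescence from relief of DAX-1 repression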
ssDAF12 agonist – activators of S. stercoralis DAF-12 nuclear receptor. activation, % at 6.8 µM. hit rate 1% among 370,000. HEK293 ssDAF-12/GRIP1 lit1-tk-luc reporter, luminescence; % of 3 µM dafachronic acid response;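 active = activation above the mean over all tested compounds plus 3 SD, cut at about 0.9% in these data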;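 note: 0% = DMSO-only wells and 100% = 3 µM delta7-dafachronic acid wells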
hgDAF12 ag – confirmation of H. glycines DAF-12 agonists | shares compounds with hgDAF12 agonist | HEK293 GAL4-hgDAF12 luciferase reporter, agonist mode; percent of butyrate response | activation, % at 6.8 µM | hit rate 80% among 3,300 | AID 743050;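 active = mean activation over triplicate wells above the hit cutoff derived from the earlier primary screen, cut at about 11% in these data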;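 note: 0% = DMSO low control and 100% = 2 mM sodium butyrate high control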
LXRb DAF12 ctr – counter-screen for DAF-12 agonists: agonists of human LXR-beta | shares compounds with hgDAF12 agonist | 3,300 tested, under 10 active | activation, % at 6.8 µM | HEK293 Gal4-LXR luciferase reporter, 24 h;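 active = mean activation of the triplicate above a set limit carried over from the primary screen, none filed active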
Target sequence (P55055 whole entry, looked up, the tested form may be a part): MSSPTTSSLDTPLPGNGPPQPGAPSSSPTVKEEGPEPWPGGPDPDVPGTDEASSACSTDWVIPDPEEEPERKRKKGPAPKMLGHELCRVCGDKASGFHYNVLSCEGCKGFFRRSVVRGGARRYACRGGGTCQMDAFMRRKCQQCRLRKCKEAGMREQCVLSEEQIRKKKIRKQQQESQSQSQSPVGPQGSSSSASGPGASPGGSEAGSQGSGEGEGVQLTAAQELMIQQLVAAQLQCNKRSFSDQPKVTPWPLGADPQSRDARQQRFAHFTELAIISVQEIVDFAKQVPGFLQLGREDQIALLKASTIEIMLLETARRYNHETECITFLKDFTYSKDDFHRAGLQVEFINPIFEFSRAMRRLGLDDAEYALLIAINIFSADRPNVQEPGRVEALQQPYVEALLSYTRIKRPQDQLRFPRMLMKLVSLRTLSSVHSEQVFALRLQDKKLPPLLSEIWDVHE
Active calls of the source: *; . = no result shown.

SMILES	hcDAF-12 act	DAX1 inh-1	hgDAF12 agonist	DAX1 inh-2	ssDAF12 agonist	hgDAF12 ag	LXRb DAF12 ctr
Fc1cccc(Cl)c1CN1CCN(c2nc3ccccc3s2)CC1	6	4	13*	3	1	11*	0
O=C(CSc1nnc(-c2cccs2)o1)c1cccc([N+](=O)[O-])c1	-1	.	-3	0	-1	.	.
COc1ccccc1C(=O)Nc1ccccn1	4	1	14*	1	-1	13*	0
CCOC(=O)c1ccc2nc(C)c3c(c2c1)OC(C)C3 (configuration not stated)	1	-2	0	0	-2	.	.
COc1cccc(/C=C/c2ccccn2)c1O	5	3	16*	4	0	14*	1
O=c1cc(CN(Cc2ccccc2)Cc2ccccc2)c2ccccc2o1	-1	.	0	-1	0	.	.
C/C(=N/NC(=O)c1cccs1)c1ccco1	3	2	18*	3	0	9	0
CC(=O)Nc1ccc(-c2csc(NCc3ccco3)n2)cc1	2	1	15*	1	-1	12*	0
CC(=O)c1cccc(Nc2ncnc3ccc(Br)cc23)c1	-1	-2	3	0	-2	.	.
CC1CCCC(C)N1C(=O)/C=C/c1ccc(S(=O)(=O)N2CCOCC2)cc1 (configuration not stated)	-1	1	-3	0	-1	.	.
COc1ccc2nc(SCc3cccc(C)c3)nc(C)c2c1	1	1	15*	1	-1	14*	0
COc1ccc(CCNC(=O)Nc2ccccc2[N+](=O)[O-])cc1	1	.	16*	2	-1	5	0
COc1ccc(-c2cc(C(=O)N/N=C/C(C)=C\c3ccco3)[nH]n2)cc1	3	.	0	0	0	.	.
COc1cccc(C(=O)NC(=S)Nc2ccc(N(C)C)cc2)c1	0	0	18*	1	-1	12*	0
Nc1ccccc1NC1=CC(=O)CC(c2ccco2)C1 (configuration not stated)	4	2	13*	2	1	0	0
O=C(Nc1ccc(OC(F)F)c(Cl)c1)c1ccccn1	4	5.2*	14*	4.5*	1.4*	17*	1
COCCCNC(=O)CCCCCNS(=O)(=O)c1ccc(Br)cc1	0	-2	-1	-1	-1	.	.
Cc1cccc(C)c1NC(=O)C(C1CC1)n1c(=O)c(-c2ccco2)nc2ccccc21 (configuration not stated)	0	.	1	0	0	.	.
CCOC(=O)COc1ccccc1C(=O)c1cnn(-c2ccccc2)c1	4	0	14*	0	0	5	0
Cc1ccc(-c2nc(C#N)c(NCc3ccco3)o2)cc1	1	3	14*	2	0	16*	0
CN(Cc1ccccc1)C(=O)OCc1cn(Cc2ccccc2)nn1	-1	.	-2	0	-2	.	.
CCOC(=O)C1=CC[C@H]2c3c(c4ccccc4n3C)C(=O)C1N2Cc1ccccc1	0	0	-3	0	-1	.	.
CCC(=O)NCCc1nc2cc(NC(=O)c3ccc(Cl)cc3)ccc2n1C	3	0	10	1	-1	.	.
COC(=O)[C@]12C[C@H](CC(=O)N3CCC(c4ccccc4)CC3)C(=O)N(Cc3ccc(Cl)cc3Cl)C1=C[C@H](C(C)C)O[C@@H]2C1CC1	2	.	0	1	-1	.	.
c1ccn2cc(CSc3nnc4ccccn34)nc2c1	4	3	14*	3.8*	1.1*	14*	1
SMILES	hcDAF-12 act	DAX1 inh-1	hgDAF12 agonist	DAX1 inh-2	ssDAF12 agonist	hgDAF12 ag	LXRb DAF12 ctr
COc1ccc(NC(=O)CSC2CCCCC2)cc1	4	3	23*	1	0	15*	0
COc1ccc(-c2nnc(SCc3cccc(F)c3)n2-c2ccccc2)cc1	-3	.	3	0	-1	.	.
CNC(=S)Nc1ccc([N+](=O)[O-])cc1C	-2	0	-2	0	-2	.	.
CC1CCc2c(C(=O)Nc3ccccn3)csc2C1 (configuration not stated)	3	3	17*	3	0	12*	1
COc1cc(/C=C/C(=O)NC(=O)c2ccccc2O)ccc1OC(C)=O	5	3	15*	2	0	6	0
Cc1cc(NC(=O)C2COc3ccccc3O2)no1 (configuration not stated)	4	2	19*	1	-1	5	0
Cc1ccn(-c2ccc(NC(=O)c3cccs3)cc2)n1	5	0	17*	3	0	17*	1
COC(=O)c1ccc(CN2CC3CC(c4ccccc4)N4CCCC34C2=O)cc1 (configuration not stated)	1	.	-1	0	-1	.	.
COc1ccc(Nc2nc(N)c3ccccc3n2)c(OC)c1	4	4.8*	13*	1	1	15*	1
Cc1nc(NC(=O)c2ccc(Br)o2)sc1C	2	2	10	2	0	.	.
C/C(=N\NC(=O)c1cccs1)C(C)(C)C	1	2	18*	3	-1	1	0
O=C(Nc1sc2c(c1C(=O)O)CCCCC2)c1ccco1	5	0	3	3	0	.	.
Cc1cc(C)cc(N(CC(=O)NC2CCC(C)CC2)S(=O)(=O)c2cccs2)c1 (configuration not stated)	0	.	6	0	-1	.	.
COc1ccc(NC(=O)c2ccc(OC(F)F)cc2)cc1Cl	5	1	17*	3.7*	1.4*	12*	0
CCCCNC(=O)c1cc(-c2ccc(F)cc2)on1	2	4	34*	0	1	42*	1
O=C(OC12CCCN(C1)/C(=C/c1cccc(Cl)c1)C2)c1ccno1 (configuration not stated)	-1	.	3	0	-1	.	.
COC(=O)[C@]12C[C@H](CC(=O)NCc3cccc4ccccc34)C(=O)N(Cc3ccco3)C1=C[C@H](C(C)(C)C)O[C@@H]2C	-3	.	-2	1	-1	.	.
CCc1nc2c(OCc3cccc(Cl)c3)cccn2c1N(C)C(=O)c1ccc(OC)cc1	0	.	-2	-1	-2	.	.
OCc1ccc(N=Nc2ccccc2)cc1	3	3	13*	2	0	17*	1
c1ccc(CNn2nnc3ccccc32)cc1	-1	.	14*	2	-1	11*	0
O=S(=O)(CCN1CCOCC1)c1ccc(OC(F)(F)F)cc1	1	3	2	-1	-1	.	.
C[C@H]1[C@@H](NC(=O)C2CCOC2)CC[C@@]23CCCN2C(=O)CCC[C@@H]13 (some centres not stated)	-2	.	-2	.	-2	.	.
O=C(CSc1nc2ccccc2nc1N1CCOCC1)N1CCN(S(=O)(=O)c2cccc([N+](=O)[O-])c2)CC1	0	.	3	0	-2	.	.
